This is an account of results in PubChem BioAssay.

The source made the active and inactive calls.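 Rule for the calls: active = response below a set limit, under 55% cells CD8-positive and vesicle-bound, and CD8 cells' 90th-percentile brightness under 279; inactive = the rest.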

This assay is described as follows: inhibitors of CD8+ T cell-vesicle binding, pilot screen, LFA-1/ICAM-1 modulator project, MLPCN validation set, flow cytometry (AID 2523).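 For vesicle binding response: mean PE anti-B7-1 fluorescence of CD8+ cells relative to row control; 100% = QL9-loaded vesicles with DMSO vehicle in the same plate row.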 The settings on record: 2C mouse CD8+ T cells, at 7 µM, stronger effect = lower value; double positive events: measured here: CD8+/vesicle+ event percentage. A general note: In flow cytometry, cells or beads pass a laser one at a time.
Consider `CCN(CC)C(=O)N1CCN(C)CC1`, for which the vesicle binding response is 158% (inactive) and the double positive events worked out at 63.6%.
Consider `CC1(C)[C@@H](O)CC[C@]2(C)[C@H]3C(=O)C=C4[C@@H]5C[C@@](C)(C(=O)O)CC[C@]5(C)CC[C@@]4(C)[C@]3(C)CC[C@@H]12`, for which the vesicle binding response was 698% (inactive) and the double positive events is 64.3%.
Taken in the same sequence, the figures for `O=C(Nc1ccc(Cl)cn1)Nc1ccccc1Cl` were 144% (inactive) and 64.5%.
As to `COc1c(C=O)c(CCN(C)C(=O)c2ccc(F)cc2)cc2c1OCO2`, the double positive events was found to be 59.6% and the vesicle binding response was 171% (inactive).
In the case of `COc1ccc(C2C3=C(CC(C)(C)CC3=O)N(C)C3=C2C(=O)CC(C)(C)C3)cc1`, the vesicle binding response was 173% (inactive) and the double positive events was determined as 62.6%.
`CC(C)(Sc1cc(C(C)(C)C)c(O)c(C(C)(C)C)c1)Sc1cc(C(C)(C)C)c(O)c(C(C)(C)C)c1`: the double positive events stood at 60.1% and the vesicle binding response was 170% (inactive).
As to `CC(=O)NC(NC(=S)N1CCCCCC1)C(Cl)(Cl)Cl` (stereo not given), the vesicle binding response was 126% (inactive) and the double positive events was 64.5%.
For `Cc1ccc2c(CC(=O)O)coc2c1` the same measures were 132% (inactive) and 61.6%.
For `COc1cccc(N2C(=O)CC(c3c[nH]c4ccccc34)C2=O)c1` (stereo not given) the same measures were 159% (inactive) and 61.9%.
Taken in the same sequence, the figures for `CC1(CC(=O)Nc2ccccc2)NC(=S)N(c2ccccc2)N1` (stereo not given) were 9640% (inactive) and 49.5%.
In the case of `O=c1nc2n(c3c1oc1ccccc13)Cc1ccccc1-2`, the vesicle binding response was 142% (inactive) and the double positive events came to 56.6%.
Consider `COC(=O)c1ccc(NC(=O)C23CCC(C)(C(=O)O2)C3(C)C)cc1` (stereo not given), for which the vesicle binding response is 195% (inactive) and the double positive events was found to be 64.8%.
Taken in the same sequence, the figures for `c1cnc(N2CCN(Cc3ccc4c(c3)OCO4)CC2)nc1` were 330% (inactive) and 73.9%.
Taken in the same sequence, the figures for `CCOC(=O)C1=C(N)Oc2c(c(=O)[nH]c3ccccc23)C1c1ccccc1` (stereo not given) were 179% (inactive) and 57.2%.
For `CCOc1ccc2[nH]c3c(=O)n(CCc4ccc(OC)cc4)cnc3c2c1`, the double positive events came out at 61.3% and the vesicle binding response is 211% (inactive).
Taken in the same sequence, the figures for `CC(=O)OC(C)C[N+](C)(C)C` (stereo not given) were 65.5% and 191% (inactive).
Taken in the same sequence, the figures for `CNc1c2c(nn1C)CCCC2` were 62.2% and 126% (inactive).
For `O=C(CN1C(=O)/C(=C/c2cccc(Br)c2)SC1=S)Nc1cccnc1` the same measures were 58.9% and 59.7% (inactive).
`N/C(Cc1ccc(Cl)cc1Cl)=N\OC(=O)c1ccc(Br)o1`: the double positive events is 52.1% and the vesicle binding response is 224% (inactive).
For the compound `O=C(c1ccco1)N1CCCN(Cc2nc(-c3ccc4c(c3)OCO4)no2)CC1`, the vesicle binding response is 310% (inactive) and the double positive events came out at 62.2%.
For `Cc1ccc2c(c1)C(O)(C1COC(C)(C)CC1=O)C(=O)N2C` (stereo not given) the same measures were 214% (inactive) and 59.3%.
For `CC(C)(C)C(=O)N1CCCC1C(=O)O` (stereo not given) the same measures were 141% (inactive) and 65.6%.
Consider `COc1ccc(C2NC(=O)c3ccccc3O2)c(OC)c1OC` (stereo not given), for which the vesicle binding response was 200% (inactive) and the double positive events was 61.2%.
For `CC(C(=O)O)c1cccc(C(=O)c2ccccc2)c1` (stereo not given), the double positive events came out at 67.3% and the vesicle binding response is 145% (inactive).
As to `C[N+]1(C2CCC3CCCC2C3O)CCCCC1` (stereo not given), the vesicle binding response is 326% (inactive) and the double positive events came out at 64.9%.
`CCc1cc(=O)oc2cc3occ(-c4ccc(OC)c(F)c4)c3cc12`: the double positive events was 60.2% and the vesicle binding response is 260% (inactive).
For `COC(=O)[C@H]1[C@H]2C[C@@H]3c4[nH]c5cc(OC)ccc5c4CCN3C[C@H]2C[C@@H](OC(=O)c2ccc(N)cc2)[C@@H]1OC` the same measures were 64.5% and 828% (inactive).
As for `O=C(CN1CCN(Cc2ccccc2)CC1)N1CCCc2c1c(=O)oc1ccc(O)cc21`, the vesicle binding response was 202% (inactive) and the double positive events came out at 53%.
For `CCOc1ccc2ccccc2c1C(=O)N[C@@H]1C(=O)N2[C@@H]1SC(C)(C)[C@@H]2C(=O)O` the same measures were 994% (inactive) and 67.6%.
`COc1ccccc1N1CCN(CC(O)COc2cccc3ccccc23)CC1` (stereo not given): the double positive events was found to be 64.3% and the vesicle binding response is 192% (inactive).
For `C[C@]12CC[C@@H]3c4ccc(O)cc4[C@@H](O)C[C@H]3[C@@H]1CC[C@@H]2O` the same measures were 59.1% and 53.4% (inactive).
As for `O[C@H]1COC2C1OC[C@@H]2O` (stereo not given in full), the double positive events turned out to be 58.3% and the vesicle binding response was 204% (inactive).
With `O=C(NCCO)c1ccc(Cl)c(Cl)c1`, the vesicle binding response was 97% (inactive) and the double positive events was determined as 59.4%.
In the case of `O=C(Nc1ccc(C(=O)NC2CCCCC2)cc1)c1cccnc1`, the vesicle binding response is 232% (inactive) and the double positive events was determined as 57.6%.
In the case of `CC(=O)Oc1ccc(C(c2ccc(OC(C)=O)cc2)c2ccccn2)cc1`, the double positive events was determined as 63.6% and the vesicle binding response was 203% (inactive).
Consider `CC(CCc1ccccc1)NC(=O)/C=C/c1ccccc1` (stereo not given), for which the double positive events turned out to be 61.8% and the vesicle binding response was 129% (inactive).
Turning to `Cc1ccc2nc(NC3=NC(CC(=O)O)C(=O)N3)nc(C)c2c1` (stereo not given), the vesicle binding response is 214% (inactive) and the double positive events turned out to be 65.9%.
As to `O=C(NC(Nc1ccccn1)C(Cl)(Cl)Cl)c1ccccc1` (stereo not given), the vesicle binding response was 157% (inactive) and the double positive events came to 58.7%.
For `NC(N)=N/N=C/c1cccc(Cl)c1Cl`, the double positive events stood at 66.1% and the vesicle binding response was 157% (inactive).
`COc1ccccc1C(=O)Oc1ccc2c(c1)O/C(=C\c1ccncc1)C2=O`: the vesicle binding response is 274% (inactive) and the double positive events was 63.9%.
